# Assay results as given in publication PMC7862700, “An all-to-all approach to the identification of sequence-specific readers for epigenetic DNA modifications on cytosine”.
# Tests used:
# Assay in all cases: DAPPL (digital affinity profiling via proximity ligation, sequencing); 10 mM Tris-HCl pH 7.5, 50 mM NaCl, 1 mM DTT, 4% glycerol, room temperature, 30 min; GST-TFs on glutathione beads, 16-mer random dsDNA library, 0.1% formaldehyde crosslink after washing; high values mean tight binding
# Conditions in all cases: protein: recombinant; tags: N-terminal GST; dsDNA, one strand shown
# GABPA = target: T1, GABPA (Homo sapiens, UniProt Q06546 1-454)
# T1 sequence: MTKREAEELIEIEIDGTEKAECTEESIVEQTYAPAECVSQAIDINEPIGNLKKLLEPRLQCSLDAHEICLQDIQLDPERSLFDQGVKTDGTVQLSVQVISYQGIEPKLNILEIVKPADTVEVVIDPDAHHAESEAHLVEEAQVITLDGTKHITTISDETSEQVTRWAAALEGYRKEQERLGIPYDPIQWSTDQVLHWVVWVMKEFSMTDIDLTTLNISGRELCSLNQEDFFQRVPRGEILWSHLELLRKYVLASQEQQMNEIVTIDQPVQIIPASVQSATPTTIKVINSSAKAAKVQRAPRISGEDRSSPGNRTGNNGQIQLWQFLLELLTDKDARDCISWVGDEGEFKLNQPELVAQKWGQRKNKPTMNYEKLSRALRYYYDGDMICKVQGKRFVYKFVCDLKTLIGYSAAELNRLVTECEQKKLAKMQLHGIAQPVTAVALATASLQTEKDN
# Outline: (§1)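 After expression in yeast as GST fusions, human transcription factors were bound to glutathione beads, DNA-barcoded and mixed with a tag-only sample. The pools were incubated with 200 nmole of a 16-mer random double-stranded DNA library in Tris/NaCl/DTT/glycerol buffer (30 min, room temperature), washed and crosslinked with 0.1% formaldehyde. Proximity ligation with BsaI/T4 ligase ran for 1 h at 37 °C, before PCR amplification and sequencing on an Illumina NextSeq500. Binding signal is a hexamer's read frequency for a factor divided by its frequency for the tag-only sample.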
# ELF1 = ELF1 (Homo sapiens, UniProt P32519 1-619)
# ELF1, sequence (P32519 whole entry): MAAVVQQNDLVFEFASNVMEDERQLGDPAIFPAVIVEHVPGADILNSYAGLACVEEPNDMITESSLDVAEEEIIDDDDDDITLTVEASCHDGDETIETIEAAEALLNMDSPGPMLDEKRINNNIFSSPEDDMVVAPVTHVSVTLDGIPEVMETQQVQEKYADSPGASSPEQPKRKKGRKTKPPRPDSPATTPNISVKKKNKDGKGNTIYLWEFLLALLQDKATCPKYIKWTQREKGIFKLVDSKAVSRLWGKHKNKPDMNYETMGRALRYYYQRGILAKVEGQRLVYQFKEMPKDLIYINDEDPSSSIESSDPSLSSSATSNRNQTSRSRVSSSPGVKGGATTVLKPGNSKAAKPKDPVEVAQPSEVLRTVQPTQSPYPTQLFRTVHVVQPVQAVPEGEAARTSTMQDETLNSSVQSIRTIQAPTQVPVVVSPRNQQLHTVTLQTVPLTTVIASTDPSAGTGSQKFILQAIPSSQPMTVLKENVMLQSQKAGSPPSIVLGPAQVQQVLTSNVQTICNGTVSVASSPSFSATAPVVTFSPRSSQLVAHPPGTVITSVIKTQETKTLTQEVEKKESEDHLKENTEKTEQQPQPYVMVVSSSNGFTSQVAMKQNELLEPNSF
# Outline: as §1
# ETV5 = ETV5 (Homo sapiens, UniProt P41161 1-510)
# ETV5, sequence (P41161 whole entry): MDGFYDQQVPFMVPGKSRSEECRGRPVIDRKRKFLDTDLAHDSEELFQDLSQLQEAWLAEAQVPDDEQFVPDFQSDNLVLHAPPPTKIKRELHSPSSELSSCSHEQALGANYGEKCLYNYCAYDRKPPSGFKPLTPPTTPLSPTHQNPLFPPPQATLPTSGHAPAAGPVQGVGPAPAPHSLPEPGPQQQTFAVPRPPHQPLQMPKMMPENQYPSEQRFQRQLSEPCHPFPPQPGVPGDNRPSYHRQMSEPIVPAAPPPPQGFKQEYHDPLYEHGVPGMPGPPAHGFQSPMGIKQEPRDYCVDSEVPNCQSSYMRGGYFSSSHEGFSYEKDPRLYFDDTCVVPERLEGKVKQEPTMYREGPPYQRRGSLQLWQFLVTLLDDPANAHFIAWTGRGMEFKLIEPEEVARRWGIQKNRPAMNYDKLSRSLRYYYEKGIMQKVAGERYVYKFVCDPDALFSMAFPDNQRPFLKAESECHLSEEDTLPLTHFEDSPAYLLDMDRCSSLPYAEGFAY
# Outline: as §1
# ERF = target: T2, ERF (Homo sapiens, UniProt P50548 1-548)
# T2 sequence: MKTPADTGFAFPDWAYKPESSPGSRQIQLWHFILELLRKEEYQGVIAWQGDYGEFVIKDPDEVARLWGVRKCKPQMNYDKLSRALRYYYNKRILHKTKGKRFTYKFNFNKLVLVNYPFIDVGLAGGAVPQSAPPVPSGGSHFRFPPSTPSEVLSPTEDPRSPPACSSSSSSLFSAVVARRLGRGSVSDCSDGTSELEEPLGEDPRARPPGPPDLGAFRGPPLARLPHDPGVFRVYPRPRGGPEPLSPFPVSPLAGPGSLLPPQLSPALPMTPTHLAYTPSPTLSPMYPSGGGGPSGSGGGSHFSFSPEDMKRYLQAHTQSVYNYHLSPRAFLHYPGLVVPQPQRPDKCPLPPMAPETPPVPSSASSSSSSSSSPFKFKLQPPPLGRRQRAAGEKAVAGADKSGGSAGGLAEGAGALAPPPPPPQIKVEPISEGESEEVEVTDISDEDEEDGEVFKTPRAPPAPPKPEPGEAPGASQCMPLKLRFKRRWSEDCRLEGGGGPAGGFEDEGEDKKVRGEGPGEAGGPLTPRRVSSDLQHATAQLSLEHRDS
# Outline: as §1
# ETV3L = target: T3, ETV3L (Homo sapiens, UniProt Q6ZN32 1-361)
# T3 sequence: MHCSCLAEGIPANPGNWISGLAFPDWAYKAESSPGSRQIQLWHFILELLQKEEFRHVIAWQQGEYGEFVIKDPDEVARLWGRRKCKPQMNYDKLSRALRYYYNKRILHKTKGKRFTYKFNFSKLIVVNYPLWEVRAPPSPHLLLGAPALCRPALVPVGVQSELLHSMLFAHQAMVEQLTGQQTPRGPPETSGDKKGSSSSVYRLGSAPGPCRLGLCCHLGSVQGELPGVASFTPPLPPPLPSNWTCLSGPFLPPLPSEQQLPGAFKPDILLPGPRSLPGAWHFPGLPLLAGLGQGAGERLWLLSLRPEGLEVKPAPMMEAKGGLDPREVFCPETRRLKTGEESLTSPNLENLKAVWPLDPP
# Outline: as §1
# ETV7 = target: T4, ETV7 (Homo sapiens, UniProt Q9Y603 1-341)
# T4 sequence: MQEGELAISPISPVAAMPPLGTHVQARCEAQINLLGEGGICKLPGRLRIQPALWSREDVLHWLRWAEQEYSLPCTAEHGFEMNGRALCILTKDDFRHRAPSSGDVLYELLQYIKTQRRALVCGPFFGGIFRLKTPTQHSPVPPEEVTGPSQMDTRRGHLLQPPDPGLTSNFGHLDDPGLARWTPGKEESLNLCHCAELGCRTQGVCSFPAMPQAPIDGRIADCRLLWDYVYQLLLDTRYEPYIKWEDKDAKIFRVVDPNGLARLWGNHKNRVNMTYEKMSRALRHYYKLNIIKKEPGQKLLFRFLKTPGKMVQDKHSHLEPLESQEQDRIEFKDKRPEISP
# Outline: as §1
sequence,measurement,setting,value
GCTAGA,binding signal,GABPA,"1.03 fold enrichment (6-mer frequency, TF over GST control)"
same,binding signal,ELF1,"1.01 fold enrichment (6-mer frequency, TF over GST control)"
same,binding signal,ETV5,"1.02 fold enrichment (6-mer frequency, TF over GST control)"
same,binding signal,ERF,"1.07 fold enrichment (6-mer frequency, TF over GST control)"
same,binding signal,ETV3L,"1.04 fold enrichment (6-mer frequency, TF over GST control)"
same,binding signal,ETV7,"1 fold enrichment (6-mer frequency, TF over GST control)"
